Our source for the max response, Potency and outcome values is PubChem BioAssay (NCATS).

Test [1] concerns HaCat. In words: Cytotoxic Profiling of Annotated Libraries Using Quantitative High-Throughput Screening (AID 1296008). Also: nearly all actives have a fitted effect of over 60% in size. Also: potency is read from the fitted curve at half-maximal effect. As to max response: % is scaled to controls: 0 for no effect and ±100 for the full control effect. The settings on record: Five cell lines viability, CellTiter-Glo ATP luminescence, 48-72 h; max response: hits give low values. An outline of the steps:
(§1)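 Cytotoxicity was measured as CellTiter-Glo ATP luminescence, read after 10 min at room temperature. Compound treatment of the cells lasted 48 or 72 hr at 37 degrees Celsius in a qHTS format.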

The subject of another test is NIH3T3. The test is described as above. To be noted: Five cell lines viability, CellTiter-Glo ATP luminescence, 48-72 h; max response: hits give low values. An outline of the steps:
as §1

The test system of a further test is MCC-13. Put plainly: qHTS assay to identify novel small-molecules to repurpose for Merkel cell carcinoma treatment (AID 1296009). Also: nearly all actives have a fitted effect of over 60% in size. Also: potency is read from the fitted curve at half-maximal effect. The settings on record: MCC and control cell lines, CellTiter-Glo viability, 72 h; series mostly up to 46 µM. An outline of the steps:
(§2)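 Cell viability, measured as CellTiter-Glo luminescence, was normalized between DMSO and no-cell wells. The cells had been exposed to 8- or 11-point compound dilutions for 72 hr at 37 degree celsius.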

The next test deals with MKL-1. Described as above. To be noted: MCC and control cell lines, CellTiter-Glo viability, 72 h; series mostly up to 46 µM. The procedure, abridged: as §2
The next test deals with UISO. Described as above. The settings on record: MCC and control cell lines, CellTiter-Glo viability, 72 h; series mostly up to 46 µM. The procedure, abridged: as §2
The next test has as its system WaGa. Described as above. The settings on record: MCC and control cell lines, CellTiter-Glo viability, 72 h; series mostly up to 46 µM. An outline of the steps: as §2
The test system of the next test is C33A. In words: Primary qHTS to identify gynecologic anti-cancer compounds using libraries of approved drugs and bioactive compounds (AID 1345084). Also: % is scaled to controls: 0 for no effect and ±100 for the full control effect; nearly all actives have a fitted effect of over 55% in size. The settings on record: Gynecologic cancer cell panel viability, ATPlite luminescence, 48 h; series mostly up to 57.5 µM. The procedure, abridged:
(§3)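 Measured: luminescence after ATPlite addition (15 min, RT). Exposure: 48 h, 37 C, 5% CO2.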

Another test deals with CAOV3. Described as above. To be noted: Gynecologic cancer cell panel viability, ATPlite luminescence, 48 h; series mostly up to 57.5 µM. An outline of the steps:
as §3

The subject of another test is CASKI. The description is as above. To be noted: Gynecologic cancer cell panel viability, ATPlite luminescence, 48 h; series mostly up to 57.5 µM. An outline of the steps:
as §3

A further test concerns KB-3-1. In words: Cytotoxic Profiling of Annotated Libraries Using Quantitative High-Throughput Screening (AID 1296008). Also: nearly all actives have a fitted effect of over 60% in size. Also: potency is read from the fitted curve at half-maximal effect. As to max response: % is scaled to controls: 0 for no effect and ±100 for the full control effect. The settings on record: Five cell lines viability, CellTiter-Glo ATP luminescence, 48-72 h; max response: hits give low values. An outline of the steps: as §1
For another test, the system named is MCC-26. In words: qHTS assay to identify novel small-molecules to repurpose for Merkel cell carcinoma treatment (AID 1296009). Also: nearly all actives have a fitted effect of over 60% in size. Also: potency is read from the fitted curve at half-maximal effect. To be noted: MCC and control cell lines, CellTiter-Glo viability, 72 h; series mostly up to 46 µM. The procedure, abridged:
as §2

Another test relates to MKL-2. Described as above. The settings on record: MCC and control cell lines, CellTiter-Glo viability, 72 h; series mostly up to 46 µM. An outline of the steps:
as §2

In test [2] the test system is HACAT. Described as above. The settings on record: MCC and control cell lines, CellTiter-Glo viability, 72 h; at 44.8 µM (top of the series) unless noted. The procedure, abridged:
as §2

In the next test the test system is HEK293. In words: Cytotoxic Profiling of Annotated Libraries Using Quantitative High-Throughput Screening (AID 1296008). Also: nearly all actives have a fitted effect of over 60% in size. Also: potency is read from the fitted curve at half-maximal effect. As to max response: % is scaled to controls: 0 for no effect and ±100 for the full control effect. To be noted: Five cell lines viability, CellTiter-Glo ATP luminescence, 48-72 h; max response: hits give low values. The procedure, abridged: as §1
Another test relates to W2. Put plainly: qHTS profiling for inhibitors of Plasmodium falciparum proliferation (AID 504749). The settings on record: P. falciparum in erythrocytes, SYBR Green DNA, 72 h; series mostly up to 28.7 µM. The procedure, abridged:
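SYBR Green fluorescence of parasite DNA, read after lysis and overnight dark incubation, measured growth over 72 h in erythrocyte culture at 0.3% parasitemia and 2.5% hematocrit. Data normalised to DMSO and 0.29 uM artemisinin, with plate-drift correction.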

Several values for one entry are separate records, joined by “and”; a condition that tells them apart may be missing. Identical values can stand only once. Inconclusive results are not listed. Unmarked numbers belong to inactive results. Activity calls are given as the source filed them. Calls follow the shape of the dose curve; as a rule, active = well fitted curve in the direction sought with a large enough effect; inconclusive = small, poorly fitted or top-dose-only effect, or another doubt; inactive = no such curve, though single readings can be large; an effect the other way counts as inactive or inconclusive.

With `CN(C)Cc1ccc(-c2nc3cccc4c3n2CCNC4=O)cc1`, the max response in the test on HaCat [1] is -6.01% and -9.35%; in the test on NIH3T3 it was -8.05% and -9.14%. Moreover, the Potency result with MCC-13, in the test on MKL-1, with UISO, in the test on WaGa, in the test on C33A and in the test with CAOV3 was “inactive” each time. Besides, the Potency entry in the test on CASKI is “inactive”.
On to `COc1ccc2c(Oc3ccc(NC(=O)c4c(C)n(CC(C)(C)O)n(-c5ccccc5)c4=O)cc3F)ccnc2c1`, for which the max response in the test with HaCat [1] is 2.66% and -22.8%; with KB-3-1 it was -19.2%. In addition, in the test on NIH3T3, the Potency is 8.33 µM (active) and 10.3 µM (active). The Potency result in the test on MCC-13, in the test on MCC-26, in the test on MKL-1, in the test on MKL-2, in the test on WaGa and in the test with C33A was “inactive” in each case. Also, the Potency result in the test with CAOV3 and in the test with CASKI was “inactive” throughout.
As for `CC=CCC(C)C(O)C1C(=O)NC(CC)C(=O)N(C)CC(=O)N(C)C(CC(C)C)C(=O)NC(C(C)C)C(=O)N(C)C(CC(C)C)C(=O)NC(C)C(=O)NC(C)C(=O)N(C)C(CC(C)C)C(=O)N(C)C(CC(C)C)C(=O)N(C)C(C(C)C)C(=O)N1C` (stereo not given), the molecule was called inactive with HACAT [2]. Moreover, the Potency result with MCC-13, in the test on MCC-26, in the test on MKL-1 and in the test with WaGa was “inactive” each time.
Regarding `O=C(NOCC(O)CO)c1cc(Br)c(F)c(F)c1Nc1ccc(I)cc1F` (stereo not given), the max response in the test with HEK293 is 0.434%; with KB-3-1, -16.7%. For the same molecule, the Potency result in the test with MCC-26, in the test on MKL-1, in the test with MKL-2, with UISO and in the test with WaGa was “inactive” each time.
As for `COc1ccc(-c2oc3c(CC=C(C)C)c(OC4O[C@H](CO)[C@@H](O)[C@H](O)[C@@H]4O)cc(O)c3c(=O)c2OC2O[C@@H](C)[C@H](O)[C@@H](O)[C@@H]2O)cc1` (stereo not given in full), the Potency with HEK293 is 18.7 µM (active). The max response in the test with NIH3T3 was -16.5%. For the same molecule, the Potency entry in the test on MCC-13, in the test on MKL-1 and with WaGa was “inactive” throughout.
`COc1ccc(C2Sc3ccccc3N(CCN(C)C)C(=O)C2OC(C)=O)cc1` (stereo not given): the Potency entry in the test with C33A and in the test on CASKI was “inactive” throughout.
Take `CC1(C)CCC2=C(O1)c1ccccc1C(=O)C2=O`: the outcome in the test with HaCat [1] and in the test with HACAT [2] was inactive. Also, the max response with KB-3-1 was 7.27%. Besides, in the test with MCC-26, the Potency entry is “inactive”. Besides, the Potency in the test with WaGa was 26.4 µM (active).
In the case of `Cc1c(O)cccc1C(=O)N[C@@H](CSc1ccccc1)[C@H](O)CN1C[C@H]2CCCC[C@@H]2C[C@@H]1C(=O)NC(C)(C)C`, the Potency result with MCC-13, in the test with MCC-26, in the test with MKL-1 and in the test with MKL-2 was “inactive” each time.
Regarding `CC(C)OC(=O)C(C)(C)Oc1ccc(C(=O)c2ccc(Cl)cc2)cc1`, the Potency entry in the test on C33A, with CAOV3 and in the test on CASKI was “inactive” in each case.
For the molecule `COCCOC(=O)C1=C(C)NC2=C(C(=O)CC(c3ccccc3OC)C2)C1c1cccc(O)c1` (stereo not given), the max response is -1.34% with HaCat [1] and -11.3% in the test on KB-3-1. In addition, the Potency result in the test with MCC-13, with MCC-26, with MKL-1, in the test with C33A, in the test on CAOV3 and with CASKI was “inactive” in each case.
For `O=c1[nH]cnc2c1ncn2[C@H]1CC[C@@H](CO)O1`, in the test on W2, the Potency was 13.5 µM (active). Further, the Potency entry in the test on C33A, in the test on CAOV3 and with CASKI was “inactive” in each case.
Regarding `C[N+](C)(C)CC(=O)O`, the Potency entry with MCC-13, in the test on MCC-26, with MKL-1, with MKL-2, with UISO and with WaGa was “inactive” each time. Moreover, the Potency entry in the test with C33A, with CAOV3 and in the test with CASKI was “inactive” each time.
On to `CC(C)n1cnc2c(NCCCCCCNC(=O)OC(C)(C)C)nc(NCCO)nc21`, for which, in the test on HEK293, the Potency is 14.8 µM (active). In addition, the max response with HaCat [1] was -3.35%. The Potency entry with MCC-13, in the test on MCC-26, in the test on MKL-1, in the test with MKL-2 and in the test on UISO was “inactive” throughout.
With `NS(=O)(=O)c1ccc(NC2=CC(=O)c3ccccc3C2=O)cc1`, the result in the test with HaCat [1] and in the test with HACAT [2] was inactive. The results for the max response in the test with KB-3-1 and with NIH3T3 were 7.69% and -17.3%, respectively. Also, the Potency result in the test with MCC-26 was “inactive”. Moreover, the Potency in the test on UISO was 2.64 µM (active).
On to `Cc1ccc(F)c(NC(=O)Nc2ccc(-c3cccc4[nH]nc(N)c34)cc2)c1`, for which the max response in the test on HaCat [1] is 2.26%; in the test with NIH3T3, -7.65%. Further, the Potency result in the test with MCC-13, in the test with MKL-2 and in the test with WaGa was “inactive” throughout.
